Screening results: PubChem, National Center for Advancing Translational Sciences (NCATS)
The full list was thinned out, with hits kept by preference.
Shiga inhibitor = A qHTS for Small Molecule Inhibitors of Shiga Toxin | Vero cells, Shiga toxin protein synthesis inhibition reporter | inhibition, % at 38.7 µM | 290,000 compounds, 9.2% hits; in the data active means inhibition mostly above about 28%, no sharp cut-off; inactive means mostly below about 43%; further: 0% is about no effect
FBPA Giardia inh = qHTS Assay for Inhibitors of Fructose-1,6-bisphosphate Aldolase from Giardia Lamblia | A8B2U2 | purified Giardia FBPA | Potency, µM (top dose mostly 59.6 µM), for inactives: at the top dose activity, negative = inhibition, hits mostly inhibitors | 290,000 compounds, 0.71% hits | AID 2451, 2010; further: potency means the concentration at half of the fitted maximal effect; on the % scale 0 is the no-effect control and ±100 the full control effect; nearly all actives have a fitted effect of over 55% in size
Target sequence (A8B2U2 whole entry, looked up): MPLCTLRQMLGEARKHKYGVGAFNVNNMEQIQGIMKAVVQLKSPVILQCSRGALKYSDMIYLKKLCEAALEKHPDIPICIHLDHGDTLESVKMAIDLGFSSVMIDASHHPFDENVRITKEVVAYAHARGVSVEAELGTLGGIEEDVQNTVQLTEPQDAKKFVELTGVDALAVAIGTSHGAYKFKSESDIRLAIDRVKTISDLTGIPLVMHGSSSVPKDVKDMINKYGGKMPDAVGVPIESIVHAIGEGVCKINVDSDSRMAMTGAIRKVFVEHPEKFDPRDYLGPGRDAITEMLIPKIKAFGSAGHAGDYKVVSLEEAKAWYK
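Giardia FBPA (40 nM reagent) was preincubated 10 min at RT with compound (up to 57.5 uM final), then substrate plus GAPDH/TPI/NAD/arsenate coupling system with diaphorase/resazurin was added; resorufin fluorescence (525/598 nm) was read after 20 min.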
LmPK inhibitor = qHTS Assay for Inhibitors of Leishmania Mexicana Pyruvate Kinase (LmPK). purified LmPK, Kinase-Glo ATP luminescence, 1 h. Potency, µM (series often up to 57.5 µM), inactives show top-dose activity change, negative = inhibition, actives largely listed as inhibitors. 290,000 compounds, 0.37% hits. AID 1721, 2009; further: potency means the concentration at half of the fitted maximal effect; on the % scale 0 is the no-effect control and ±100 the full control effect
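0.1 nM LmPK, 0.5 mM PEP, 0.1 mM ADP; 50 mM imidazole pH 7.2, 7 mM MgCl2, 50 mM KCl; 1 h RT. Kinase-Glo luminescence readout, normalized to no-enzyme (full inhibition) and uninhibited wells.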
TbPYK inhibitor = qHTS of Trypanosoma Brucei Inhibitors | Potency, µM (series often up to 76.8 µM), for inactives: at the highest dose activity, negative = inhibition, most hits filed as inhibitors | 410,000 compounds, 0.12% hits | TbPYK enzyme, Kinase-Glo Plus ATP luminescence, 45 min | pyruvate kinase (Trypanosoma brucei), Q57TT1; further: potency means the concentration at half of the fitted maximal effect; on the % scale 0 is the no-effect control and ±100 the full control effect; nearly all actives have a fitted effect of over 50% in size
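Readout: single end-point luminescence (Kinase-Glo Plus, 10 min). Reaction conditions were TbPYK/substrate plus 130 uM ADP, 45 min at RT, pH 7.2 TEA buffer. No-enzyme wells served as controls, and data were normalized before concentration-response fitting.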
Sm TGR inh = qHTS Assay for the Inhibitors of Schistosoma Mansoni Peroxiredoxins; purified TGR, DTNB reduction, TNB absorbance 405 nm; Potency, µM (highest dose often 114 µM), for inactives: top-dose activity change, negative = inhibition, actives largely listed as inhibitors; 360,000 compounds, 3% hits; AID 485364, 2010; further: potency means the concentration at half of the fitted maximal effect; on the % scale 0 is the no-effect control and ±100 the full control effect; nearly all actives have a fitted effect of over 60% in size
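First, TGR (20 nM dispensed) and NADPH were mixed with compound. Second, a 15 min room-temperature incubation followed. Third, further NADPH and then DTNB were added to start the reaction. Finally, TNB absorbance was monitored kinetically.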
Cycloheximide cs = Cycloheximide Counterscreen for Small Molecule Inhibitors of Shiga Toxin. cell reporter, cycloheximide protein synthesis inhibition counterscreen. max response, %. 300,000 compounds, 12% hits; in the data active means max response mostly above about 13%, no sharp cut-off; inactive means mostly below about 14%; further: read at 38.3 µM for the half of the compounds with a filed dose; 0% is about no effect
* = called active by the depositor; ? = inconclusive; nt = not tested or not shown; [ ] = another dose, or the depositor's remark. Unless noted, the call rests on the fitted dose curve; in most records, active means well fitted curve in the direction sought with a large enough effect; inconclusive means small, poorly fitted or top-dose-only effect, or another doubt; inactive means no such curve, though single readings can be large; an effect the other way counts as inactive or inconclusive.

SMILES	Shiga inhibitor	FBPA Giardia inh	LmPK inhibitor	TbPYK inhibitor	Sm TGR inh	Cycloheximide cs
O=C(CCSc1ccc(Cl)cc1)NCc1ccccn1	22.7	1.8%	2.0%	-3.9%	-8.3%	12.6*
Cc1ccc(/C(N)=N/OC(=O)C23CC4CC(CC(C4)C2)C3)cc1	101.5*	-5.9%	4.0%	3.1%	-2.1%	22.8*
CCCCOC(=O)c1ccc(NC(=O)c2cnccn2)cc1	10.4	1.9%	0.7%	5.3%	8.0%	17.9
O=C1NC(=O)C(=CN2CCc3ccccc32)C(=O)N1	14.8	?	-7.2%	0.0%	-21.0%	0.5
O=C(O)c1cc(S(=O)(=O)Nc2ccc3c(c2)OCCO3)c(Cl)cc1Cl	137.3*	-12.1%	-0.9%	0.9%	3.1%	73.1*
CCc1ccc(NC(=O)CC2C(=O)N(c3ccc(Cl)cc3)C(=O)N2Cc2ccco2)cc1 (configuration not stated)	nt	nt	nt	-1.0%	-2.5%	nt
COc1cccc(OCc2cc(C(=O)NCCc3cccc(C)n3)no2)c1	9.4	-1.1%	5.5%	-4.3%	-29.1%	10.9
Cc1ccc(S(=O)(=O)N(C)c2ccc(OCC(=O)NCc3ccco3)cc2)cc1	-16.6	-0.7%	3.9%	nt	1.5%	-0.9
CCCCc1nc2cc(C(=O)N3CCC(OC)CC3)ccc2o1	44.4*	nt	1.2%	3.2%	-13.8%	27.1*
Cc1cccc(NC(=O)N2CCc3ccccc3C2)c1C	39.4*	8.6%	3.8%	0.6%	4.5%	29.0*
CCCS(=O)(=O)N1CCC(Cc2ccc(OC)cc2)(C(=O)OCC)CC1	19.0	1.4%	-5.1%	-9.3%	1.8%[57.1 µM]	19.8*
Cc1ccsc1/C=N/NC(=S)NCCc1ccccc1	30.6*	1.7%	5.8%	-4.9%	1.0%	32.5*
Cc1ccc(NC(=O)CN2C(=O)N/C(=C/c3ccc(C)o3)C2=O)cc1	38.0	?	6.6%	?	35.5µM*	0.1
CCOC(=O)c1c(C)oc2ccc(O)c(CN(C)C)c12	-7.2	-9.1%	2.3%	-6.4%	0.6%	-0.6
COc1ccc(C(C)=O)cc1Cn1c(C)c(C(=O)NCc2ccc(C(C)C)cc2)sc1=O	nt	nt	nt	1.1%	nt	nt
COc1ccc(-c2nc(CS(=O)CC(=O)NCCc3ccccc3)c(C)o2)cc1OC (configuration not stated)	nt	nt	nt	0.0%	?	nt
COc1ccc(C(=O)/C=C/NCc2ccc(F)cc2)cc1OC	25.6	4.7%	8.7%	1.6%	1.5%	7.7
COc1cc(/C=N/Nc2nc(C)cc(C)n2)ccc1OC(=O)c1ccco1	-6.7	-11.0%	-0.6%	-1.6%	3.2%	8.0
CC(/C=C/c1ccccc1)=N\Nc1nc(-c2ccccc2)cs1	11.8	-23.5%	0.3%	-6.3%	1.6%	1.7
Cc1ccc(C2C(C(=O)c3cccs3)=C(O)C(=O)N2c2cccc(C)n2)cc1 (configuration not stated)	70.4*	6.5%	1.4%	-2.4%	-9.8%	17.1*
CCNC(=O)c1ccc(NS(=O)(=O)c2ccc3[nH]c(=O)[nH]c3c2)cc1	46.1*	nt	-10.2%	1.0%	-1.4%	29.7*
CC1CCCN(C(=S)Nc2ccc(Nc3ccccc3)cc2)C1 (configuration not stated)	98.7*	?	4.9%	-9.3%	15.9%	23.2*
O=C(O)Cc1sc(Nc2cccc3ccccc23)nc1-c1ccc(F)cc1	6.0	2.8%	-9.7%	-5.1%	-30.5%	6.9
CCCNC(=O)C(Cc1ccc(I)cc1)NC(=O)C1CC1 (configuration not stated)	nt	nt	nt	-2.4%	3.5%	nt
COC(=O)Cc1nc(Nc2ccccc2)sc1C	9.9	-4.5%	5.6%	-12.7%	-0.1%	11.6*
SMILES	Shiga inhibitor	FBPA Giardia inh	LmPK inhibitor	TbPYK inhibitor	Sm TGR inh	Cycloheximide cs
CN1C2CC(OC(=O)C(CO)c3ccccc3)C[C@@H]1[C@H]1OC21 (some centres not stated)	nt	1.5%	nt	nt	nt	nt
Cc1cc2c(s1)c1cnn(Cc3ccc(C)c(F)c3F)c(=O)c1n2C	-4.7	nt	nt	nt	nt	-7.0
CC(C)(C)S(=O)N1Cc2cc(CO)ccc2[C@@H]1CCO (some centres not stated)	nt	nt	nt	4.2%	nt	nt
CCCc1nc(SC)ncc1C(=O)N1CCN(c2ccc(Cl)cc2)CC1	nt	nt	nt	-8.2%	1.1%	nt
O=C(Nc1nc2c(Br)cccc2s1)C1CC1	11.3	-9.2%	0.9%	-5.8%	0.0%	18.2*
O=C(c1ccccn1)c1cc2ccccc2n1S(=O)(=O)c1ccccc1	42.7*	-19.3%	2.0%	-1.3%	-8.2%	26.4*
COc1cc(/C=N/NS(=O)(=O)c2ccc3ccccc3c2)ccc1OCc1ccc(C(=O)O)cc1	118.8*	25.7%	11.9%	-5.2%	0.4%	63.1*
CCOC(=O)c1cc(-c2ccc(C)cc2)n(CC(=O)Nc2ccc(OC)cc2OC)c1C	nt	nt	nt	1.4%	0.6%	nt
O=c1c(C=NCCCO)c(-c2ccccc2)[nH]n1-c1nc2ccccc2s1	38.5*	-1.3%	7.3%	-1.6%	-14.9%	27.5*
CCC(C)NC(=O)Cn1c(=O)n(CCCCCC(=O)NCc2ccccc2Cl)c(=O)c2sccc21 (configuration not stated)	nt	nt	nt	1.2%	-10.7%	nt
OCCCNc1cc(-c2ccccc2)nc2cc(-c3ccc(F)cc3)nn12	nt	-2.8%	10.7%	0.2%	?	10.1
c1ccc(CC(Nc2ccccn2)c2ccccc2)cc1 (configuration not stated)	14.6	11.4%	-8.5%	4.6%	6.8%	18.0*
O=C(O)c1cnn2c(C(F)(F)F)cc(-c3ccco3)nc12	-7.5	-5.6%	5.1%	2.3%	?	-6.6
O=C(Nc1ccc([N+](=O)[O-])cc1O)Nc1ccccc1Br	61.0*	-21.4%	nt	nt	nt	36.0*
COc1ccc(NS(=O)(=O)c2c(F)cccc2F)cc1S(=O)(=O)N1CCOCC1	nt	nt	nt	-9.1%	39.8µM*	nt
Cc1csc(NC(=O)C2=NN(c3ccccc3)C(=O)CC2)n1	8.7	-7.4%	1.4%	-2.0%	1.3%	-0.8
CCCC(NC(=O)c1ccc(Br)o1)c1nc2ccccc2[nH]1 (configuration not stated)	nt	nt	nt	-2.0%	nt	nt
CCOC(=O)C1=C(O)C(=O)N(c2ccc(S(N)(=O)=O)cc2)C1c1ccccc1 (configuration not stated)	-3.6	8.5%	-0.1%	3.2%	-13.7%	-2.4
C[C@@H]1CNCCN1S(=O)(=O)c1cccc2cnccc12	nt	-13.4%	nt	nt	nt	nt
